PubChem BioAssay (NCI)
Compounds without any hit were thinned out: in the full panel of roughly 83,000, 20% have a hit.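 How to read the values: 0–100, growth inhibition (40 = 60% inhibited); 0, no net growth; -100 to 0, cell death (-40 = 40% of starting cells died; -100 = all dead).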 A number with no mark means an inactive call. The source made the active and inactive calls. The calls were made as follows: active = growth percent below 10; inactive = the rest.

How the values were obtained:
Test in all cases: NCI-60 one-dose screen, 48 h (100 = growth as untreated, 0 = no growth, -100 = all killed)
Settings in all cases: 10 µM unless noted
DU-145 prostate = system: DU-145 prostate
K-562 leukemia = system: K-562 leukemia
MALME-3M melanoma = system: MALME-3M melanoma
MDA-MB-231 breast = system: MDA-MB-231 breast
RXF 393 renal = system: RXF 393 renal
SF-268 CNS = system: SF-268 CNS
SF-295 CNS = system: SF-295 CNS
SF-539 CNS = system: SF-539 CNS
UACC-257 melanoma = system: UACC-257 melanoma
M14 melanoma = system: M14 melanoma
HCT-15 colon = system: HCT-15 colon
HT29 colon = system: HT29 colon
SNB-75 CNS = system: SNB-75 CNS
SNB-19 CNS = system: SNB-19 CNS
U251 CNS = system: U251 CNS
PC-3 prostate = system: PC-3 prostate
SK-MEL-5 melanoma = system: SK-MEL-5 melanoma
UACC-62 melanoma = system: UACC-62 melanoma
LOX IMVI melanoma = system: LOX IMVI melanoma
SK-MEL-28 melanoma = system: SK-MEL-28 melanoma

SMILES	growth (DU-145 prostate)	growth (K-562 leukemia)	growth (MALME-3M melanoma)	growth (MDA-MB-231 breast)	growth (RXF 393 renal)	growth (SF-268 CNS)	growth (SF-295 CNS)	growth (SF-539 CNS)	growth (UACC-257 melanoma)	growth (M14 melanoma)	growth (HCT-15 colon)	growth (HT29 colon)	growth (SNB-75 CNS)	growth (SNB-19 CNS)	growth (U251 CNS)	growth (PC-3 prostate)	growth (SK-MEL-5 melanoma)	growth (UACC-62 melanoma)	growth (LOX IMVI melanoma)	growth (SK-MEL-28 melanoma) [%]
CCN(CC)CCCNC(=O)c1c2c(n3ccccc13)C(=O)c1ncccc1C2=O	-94.9% (active)	-33.7% (active)	-93% (active)	-0.531% (active)	-35.9% (active)	-3.91% (active)	-22.1% (active)	-63% (active)	-90.1% (active)	-84.1% (active)	-73.6% (active)	-28.5% (active)	-87.2% (active)	-71.3% (active)	-83.8% (active)	-19.8% (active)	-99.2% (active)	-53.8% (active)	-71.2% (active)	22.8
CCCCCCCCNC(=O)[C@@H](N)CSCOC(C)=O	87.6%	71.8%	114%	91.9%	124%	-31.5% (active)	102%	79.9%	110%	34.2%	99.5%	89.4%	-17.3% (active)	90.8%	102%	75.9%	48.7%	70%	44.4%	99.6
C#C[C@]1(O)CC[C@H]2[C@@H]3CC=C4c5sc(-c6cccc(C)c6)nc5CC[C@]4(C)[C@H]3CC[C@@]21C	78.5%	0.702% (active)	83%	59.8%	11.7%	60.8%	58.5%	15.9%	58.5%	58.7%	56.6%	38.8%	13.8%	86.7%	71.8%	40.5%	82.5%	77.3%	55%	55.9
COc1nc2ccccc2cc1/C=[N+](\[O-])c1ccccc1	102%	13.5%	60.9%	57.5%	85.5%	65.5%	93.5%	34.2%	93%	39.6%	19%	70%	73%	81.8%	56%	60.3%	73.4%	62.8%	40.1%	101
COC(=O)c1c(C)nc(C)c2c1C(=O)C(Br)=C(NCCN1CCOCC1)C2=O	112%	97.4%	37%	112%	106%	95.3%	95.8%	107%	87.5%	87.8%	87.9%	68.2%	119%	101%	101%	86.3%	70.8%	55.6%	82.8%	113
c1ccc(-c2cn3nc(-c4c[nH]c5ccccc45)sc3n2)cc1	98%	42.4%	62.6%	76.5%	97.4%	94.4%	83.7%	85.5%	83.2%	71.1%	56.2%	86%	54.1%	87.6%	92.4%	76.8%	74.2%	71%	86%	86.8
COc1cc(CNC(=O)CCCC/C=C/C(C)C)ccc1OCc1cn(-c2ccc(C(F)(F)F)cc2)nn1	80.7%	76.3%	99.7%	70.7%	65.6%	87.8%	90.9%	81.9%	98.2%	97.5%	59.7%	79%	49.7%	76.1%	46.7%	62.2%	97.1%	84.3%	60.3%	107
C=C(C)[C@@H]1CC[C@]2(C#N)CC[C@]3(C)[C@H](CC[C@@H]4[C@@]5(C)CCCNC(C)(C)[C@@H]5CC[C@]43C)[C@@H]12	65.5%	-26.2% (active)	81%	57.6%	82.3%	87.1%	92.9%	84%	70.8%	64.4%	23%	9.37% (active)	83.9%	78.6%	16.7%	68.7%	86.4%	88.6%	-44.3% (active)	97.3
